Compounds with a hit are over-represented: about 1.7% of the library has one in this group of screens.
Pin1 inh – qHTS Assay to Find Inhibitors of Pin1. Peptidyl-prolyl cis-trans isomerase NIMA-interacting 1 (Homo sapiens), Q13526. Pin1 FP peptide displacement, HiFluor488, 10 min. hit rate 0.009% among 390,000. Potency, µM (titrated, usually from 115 µM), inactives show top-dose activity, negative = inhibition, usual class: inhibitors; active = well fitted inhibition curve with a large enough effect in the polarisation, with a control signal flat, not every such curve was filed as active; inconclusive = small, poorly fitted or top-dose-only effect, or effect the other way, or a change in a side signal; inactive = no such curve, though single readings can be large or run the other way; the % refers to the polarisation; also: potency is read from the fitted curve at half-maximal effect; % is scaled to controls: 0 for no effect and ±100 for the full control effect
Target sequence (Q13526 whole entry, looked up): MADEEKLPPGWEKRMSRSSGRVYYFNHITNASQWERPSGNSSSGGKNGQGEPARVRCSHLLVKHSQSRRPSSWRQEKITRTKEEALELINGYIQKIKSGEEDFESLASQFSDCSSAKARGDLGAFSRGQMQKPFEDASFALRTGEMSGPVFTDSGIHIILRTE
PTHR1 agonist – qHTS for PTHR1 Agonists: Primary Screen. HEK293 GP2 PTHR1 cells, GloSensor cAMP luminescence, 1 h. Potency, µM (series often up to 115 µM), inactives show at the top dose activation, usual class: activators. hit rate 0.075% among 410,000. AID 743266, 2014; also: potency is read from the fitted curve at half-maximal effect; nearly all actives have a fitted effect of over 55% in size
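HEK-293-derived GP2 cells expressing PTHR1 and a GloSensor cAMP reporter, 3,000/well, plated overnight, given luciferin plus IBMX (each 0.5 mM as added) for 1 h at 37 °C, then compound for 1 h at 37 °C. Luminescence was read after 15 min at room temperature.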
HEK293 tox – qHTS of GLP-1 Receptor Inverse Agonists: Cytotox Screen; HEK293 cAMP-luciferase reporter cells, luminescence, 24 h; Potency, µM (highest dose often 38.3 µM), inactives show at the highest dose activity change, negative = inhibition, usual class: inhibitors; hit rate 0.13% among 410,000;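 also: loss of luciferase light is scored as toxicity; potency is read from the fitted curve at half-maximal effect; % is scaled to controls: 0 for no effect and ±100 for the full control effect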
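Luminescence readout: signal drop marks cytotoxicity. Plated cells grew 12 h at 37 °C, 5% CO2, received 23 nL compound for 24 h, then got luciferase reagent, read after 12 min at RT.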
GLP-1R inv ag – qHTS of GLP-1 Receptor Inverse Agonists (Inhibition Mode) | Glucagon-like peptide 1 receptor (Homo sapiens), P43220 | HEK293 GLP-1R CRE-luciferase, luminescence, 24 h; GLP-1R form is constitutively active | Potency, µM (doses to about 38.3 µM), inactives show at the highest dose activity change, negative = inhibition, usual class: inhibitors | hit rate 1.6% among 410,000; also: potency is read from the fitted curve at half-maximal effect; % is scaled to controls: 0 for no effect and ±100 for the full control effect; nearly all actives have a fitted effect of over 55% in size
Target sequence (P43220 whole entry, looked up): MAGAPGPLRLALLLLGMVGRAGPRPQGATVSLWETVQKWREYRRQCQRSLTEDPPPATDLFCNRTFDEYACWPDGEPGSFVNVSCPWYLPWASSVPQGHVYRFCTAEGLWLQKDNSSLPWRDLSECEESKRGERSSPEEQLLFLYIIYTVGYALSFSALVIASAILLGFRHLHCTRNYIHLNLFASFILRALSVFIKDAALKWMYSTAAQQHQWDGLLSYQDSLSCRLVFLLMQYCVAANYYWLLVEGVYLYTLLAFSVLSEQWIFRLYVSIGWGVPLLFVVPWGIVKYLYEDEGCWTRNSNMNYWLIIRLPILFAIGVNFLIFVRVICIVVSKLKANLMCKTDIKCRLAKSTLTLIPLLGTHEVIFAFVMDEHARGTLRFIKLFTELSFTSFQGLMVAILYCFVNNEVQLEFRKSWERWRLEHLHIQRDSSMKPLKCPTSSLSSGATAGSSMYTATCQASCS
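Using stably transfected HEK293 (constitutively active GLP-1R, cAMP-luciferase reporter), compounds were incubated 24 hr and luciferase measured by luminescence.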
GLP1R ag – qHTS of GLP-1 Receptor Agonists. AID 624172, 2012. Glucagon-like peptide 1 receptor (Homo sapiens), P43220. hit rate 0.007% among 380,000. HEK293 GLP-1R CRE-luciferase, luminescence, 4-6 h; cells express a hypersensitive GLP-1R form. Potency, µM (series often up to 45.6 µM), inactives show top-dose activation, usual class: activators; also: potency is read from the fitted curve at half-maximal effect; % of control where 0% means no effect
miR-21 act – qHTS Assay for Modulators of miRNAs and/orActivators of miR-21 | HeLa miR-21 FLuc reporter, luciferase, 48 h | Potency, µM (series often up to 38.3 µM), inactives show at the top dose activity change, positive = activation, usual class: activators | 340,000 tested, under 10 active;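 also: % of control where 0% means no effect; miR-21 action dims this reporter so a rising signal means less miR-21 action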
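Compounds were titrated across several concentrations (up to approximately 40 uM) and incubated 48 hours with HeLa miR-21-FLuc reporter cells (miR-21 target sequence downstream of FLuc, endogenous miR-21). Readout was firefly luciferase luminescence after lytic detection reagent.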
* hit, by the source's call; [ ] = dose if it differs, or a comment. Unless noted, calls follow the shape of the dose curve; as a rule, active = well fitted curve in the direction sought with a large enough effect; inconclusive = small, poorly fitted or top-dose-only effect, or another doubt; inactive = no such curve, though single readings can be large; an effect the other way counts as inactive or inconclusive.

COc1cc(/C=C2/C(=O)NN(c3cccc(Cl)c3)C2=O)cc(OC)c1O was read as Pin1 inh inconclusive, PTHR1 agonist -50%, HEK293 tox -11%, GLP-1R inv ag 2.8µM*, GLP1R ag -1% and miR-21 act -1%.
Screening CC1(C(=O)NCc2cccc3ccccc23)CCN1Cc1ccc2ccccc2c1 (stereo not given) returned PTHR1 agonist -11%, HEK293 tox -18%, GLP-1R inv ag inconclusive and GLP1R ag -6%.
`COc1ccc(C2CC(=O)N(Cc3ccc(F)cc3)c3ccccc3S2)cc1OC` (stereo not given) gave Pin1 inh 10%, PTHR1 agonist -29%, HEK293 tox 3%, GLP-1R inv ag 16%, GLP1R ag -6% and miR-21 act -5%.
For COc1ccc(NC(=O)CN(Cc2ccccc2)S(=O)(=O)c2ccc(C)cc2)cc1Cl the results were Pin1 inh 31%, PTHR1 agonist -36%, HEK293 tox -5%, GLP-1R inv ag 10µM* and miR-21 act 21%.
Screening CCCOc1cc(C)c(Cl)cc1S(=O)(=O)N(CC)CC returned Pin1 inh 19%, PTHR1 agonist -17%[57.5 µM], HEK293 tox 1%, GLP-1R inv ag 2.5µM*, GLP1R ag 0% and miR-21 act -3%.
For CC(C)(C)OC(=O)Cc1nnc(CNC(=O)c2ccccc2)s1 the results were Pin1 inh 0%.
`Cc1cccc(C)c1NC(=O)Cn1c(=O)n(Cc2ccco2)c(=O)c2ccc(C(=O)NC3CCCC3)cc21` gave Pin1 inh 1%, PTHR1 agonist inactive, HEK293 tox 3%, GLP-1R inv ag 9%, GLP1R ag 9% and miR-21 act 2%.
For O=C(c1ccccc1)C(Nc1cccc([N+](=O)[O-])c1)c1ccccc1 (stereo not given) the results were Pin1 inh 7%, PTHR1 agonist -16%, HEK293 tox -2%, GLP-1R inv ag 7.9µM* and GLP1R ag 21%.
`CC(C)(C)c1ccc(C(=O)O/N=C(\N)c2ccccn2)cc1` gave Pin1 inh -2%, PTHR1 agonist -40%, HEK293 tox inconclusive, GLP-1R inv ag -77%, GLP1R ag -2% and miR-21 act inconclusive.
For Cc1ccnc(NC(=O)/C=C/c2ccccc2Cl)c1 the results were Pin1 inh -10%, PTHR1 agonist -27%, HEK293 tox 5%, GLP-1R inv ag 10µM*, GLP1R ag 0% and miR-21 act -19%.
Cc1cc2c(s1)c1cnn(Cc3cccc(C)c3F)c(=O)c1n2C was read as Pin1 inh 20%.
COc1ccc2nc(-c3cccc(F)c3)sc2c1 was read as Pin1 inh -3%.
Screening CN(CCCNC(=O)CSc1cc(=O)n(C)c2cc(Cl)ccc12)Cc1ccccc1 returned Pin1 inh 1%, PTHR1 agonist inactive, HEK293 tox -16%, GLP-1R inv ag 7.9µM*, GLP1R ag 21% and miR-21 act 0%.
For CCCCN(C(=O)c1cccc2c(=O)c(C)c(-c3ccccc3)oc12)c1ccccc1 the results were Pin1 inh inconclusive, PTHR1 agonist -7%, HEK293 tox -16%, GLP-1R inv ag 10µM*, GLP1R ag -6% and miR-21 act inconclusive.
`O=C(CCl)N1N=C(c2ccco2)CC1c1ccco1` (stereo not given) gave PTHR1 agonist -9%, HEK293 tox inconclusive, GLP-1R inv ag 2.2µM*, GLP1R ag 1% and miR-21 act inconclusive.
O=C(CCCn1ccc2cc(S(=O)(=O)N3CCCC3)ccc21)NCc1ccc(Cl)cc1 was read as Pin1 inh 60%, PTHR1 agonist -32%, HEK293 tox -18%, GLP-1R inv ag inconclusive and miR-21 act inconclusive.
Screening CCCOc1ccccc1NC(=O)c1c(-c2ccccc2)noc1C returned Pin1 inh -4%, PTHR1 agonist -30%, HEK293 tox -1%, GLP-1R inv ag 11µM*, GLP1R ag 14% and miR-21 act 7%.
For Cc1ccc(-c2noc(CNC(=O)c3ccc(Br)o3)n2)cc1 the results were Pin1 inh -8%, PTHR1 agonist inactive, HEK293 tox -3%, GLP-1R inv ag -20% and miR-21 act -3%.
`CCN(CC)S(=O)(=O)c1ccc(N2CCc3ccccc3C2)nc1` gave Pin1 inh -8%, PTHR1 agonist -1%, HEK293 tox 3%, GLP-1R inv ag inconclusive, GLP1R ag 5% and miR-21 act 27%.
Screening CCCCN1CC(COCc2ccccc2)Oc2cccc(OCCN3C(=O)[C@@H]4[C@H](C3=O)C3C=C[C@H]4C3)c2S1(=O)=O (stereo not given in full) returned Pin1 inh 8%, PTHR1 agonist -20%, HEK293 tox -20%, GLP-1R inv ag 10µM* and GLP1R ag -1%.
`CCOC(=O)C1=C(CN2CCN(c3ccccc3F)CC2)NC(=O)NC1c1ccc(OC)cc1` (stereo not given) gave Pin1 inh 2%, PTHR1 agonist -48%, HEK293 tox 18%, GLP-1R inv ag 2% and miR-21 act 1%.
CCCN1CNc2c(c(=O)[nH]c(=S)n2CCc2ccccc2Cl)C1 was read as Pin1 inh -8%.
`CCc1ccc(C(C)NC(=S)NCc2ccc(F)cc2)cc1` (stereo not given) gave Pin1 inh 2%, PTHR1 agonist -33%, HEK293 tox inconclusive, GLP-1R inv ag inconclusive, GLP1R ag 8% and miR-21 act 7%.
For NC(=S)n1[nH]c(-c2ccc([N+](=O)[O-])cc2)c(N=Nc2ccc(Cl)cc2)c1=O the results were Pin1 inh inconclusive, PTHR1 agonist -33%, HEK293 tox inconclusive, GLP-1R inv ag 10µM*, GLP1R ag -5% and miR-21 act 1%.
For COc1ccc(C)cc1S(=O)(=O)NCC(c1cccnc1)N1CCc2ccccc2C1 (stereo not given) the results were Pin1 inh 9%, PTHR1 agonist -23%, HEK293 tox -12%, GLP-1R inv ag inconclusive, GLP1R ag 10% and miR-21 act -8%.
`Cc1cc(F)ccc1S(=O)(=O)Nc1nc2ccccc2nc1Cl` gave Pin1 inh -16%, PTHR1 agonist -73%, HEK293 tox -20%, GLP-1R inv ag inconclusive, GLP1R ag 2% and miR-21 act 9%.
Screening O=C(N1Cc2ccc(Nc3nn4c(=O)c5ccccc5nc4s3)cc2C1)C(F)(F)F returned Pin1 inh 7%.

Bioassay records (PubChem BioAssay)
